# From the OligoGym collection
# Molecular target: ZNF512B
# Test: pooled miR-30 sensor sort-seq; sequence = guide strand
# Details: shRNA
# Note: reference of the scale not given here.
row,Sequence,sensor-assay potency score (higher = more potent)
1,TTCGTAACTGTCACAAGCTTTG,-1.03
2,TTGGACTTGAACTGCTTCCGGC,-0.182
3,TTTCGTAACTGTCACAAGCTTT,-0.797
4,TTGAAGGGCATCAAGCTTCTGC,0.255
5,TGAGTTTGGACACTTCACCCTC,-0.0834
6,TAGTGTGGTAGTTGAGGCCGGC,-0.21
7,TTGCTGACTCCCACCTTCCGGC,-0.809
8,TTCGGAACCAGTTCTCTGCGTG,-0.0926
9,TTTGGACTTGAACTGCTTCCGG,0.34
10,TTGCTGACCACAATGGGCCTGC,0.0376
11,TACTTGAGCCCGTAGATGCTGG,-0.743

# Molecular target: ZNF517
# Test: as above
# Details: shRNA
row,Sequence,sensor-assay potency score (higher = more potent)
1,TTGAGGGTGAACCTGCGGCAGA,-1.5
2,TTGTATCTGAACGCCTTGCCGC,-1.19
3,TCTTCCTGCAGAACCCTTGGGG,-0.177
4,TTTGGCAACAAGAAAGCCTAGT,0.561
5,TTGTGAAGTACACAGCCACATC,-1.38
6,TCGTTGAGGGTGAACCTGCGGC,-0.629
7,TTCAGCGTGTAGCTCCTGCGGA,-0.596
8,TGCTCGTTGAGGGTGAACCTGC,-1.07
9,TCGTTCAGCGTGTAGCTCCTGC,-0.267
10,TTCTGGTGCTGCAGCAGCCGGG,-1.68
11,TTCTCTGCAGAGGAGACTCCAT,-1.52
12,TCCTTGTGAAGTACACAGCCAC,-1.39

# Molecular target: ZNF543
# Test: as above
# Details: shRNA
row,Sequence,sensor-assay potency score (higher = more potent)
1,TCTTTGTACATACACCATCATC,-1.6
2,TTCTTTTTAAACACTTTCCCGC,-0.356
3,TTCAGAACTCATTTTCTCCAGC,0.596
4,TGTAGTGTCGAATGAAACCTGG,-0.172
5,TTTCACTCCAGTGTGAATCTGT,0.767
6,TAATCTTTGTACATACACCATC,-0.698
7,TTCACTTGAGTGTGAATCCGTT,-0.0362
8,TAGGAATTTTTCTCTTCGCGAA,-0.467
9,TTTTTAAACACTTTCCCGCATT,-0.669
10,TTCTGTTGAAACTTGTTTCTGT,0.852
11,TTCTGTGTAATCTTTGTACATA,-0.793
12,TTGTACATACACCATCATCTGA,-0.467

# Molecular target: ZNF548
# Test: as above
# Details: shRNA
row,Sequence,sensor-assay potency score (higher = more potent)
1,TAACCTCTGACACTCCTACAGA,-0.754
2,ATTCATAAGACCTTTCTCCTGT,0.892
3,ATTTGTAATCATTTTGTCCAGT,-0.192
4,TTATAAGGTCTTTCTCCGGTGT,-0.00393
5,TTTCTGGTGATGAACCAGGTGA,-0.687
